Source: PubChem
Only some compounds are listed: those with a hit (about 1.6% of all), similar ones and a draw of the others.
PERK inh: inhibitors of human PERK kinase. Q9NZJ5. CHO PERK-DD fusion, SEAP luminescence translation reporter. inhibition, % at 5.6 µM. 220,000 tested, 0.17% active. AID 1416;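 active = inhibition above the mean inhibition of all tested compounds plus 3 SD, set separately per screening campaign, cut at about 2.9% in these data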;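 also: PERK kinase domain activated by AP20187 dimerizer at 100 nM; 0% = DMSO with dimerizer and 100% = rapamycin at 8.4 µM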
Target sequence (Q9NZJ5 whole entry, looked up, the tested form may be a part): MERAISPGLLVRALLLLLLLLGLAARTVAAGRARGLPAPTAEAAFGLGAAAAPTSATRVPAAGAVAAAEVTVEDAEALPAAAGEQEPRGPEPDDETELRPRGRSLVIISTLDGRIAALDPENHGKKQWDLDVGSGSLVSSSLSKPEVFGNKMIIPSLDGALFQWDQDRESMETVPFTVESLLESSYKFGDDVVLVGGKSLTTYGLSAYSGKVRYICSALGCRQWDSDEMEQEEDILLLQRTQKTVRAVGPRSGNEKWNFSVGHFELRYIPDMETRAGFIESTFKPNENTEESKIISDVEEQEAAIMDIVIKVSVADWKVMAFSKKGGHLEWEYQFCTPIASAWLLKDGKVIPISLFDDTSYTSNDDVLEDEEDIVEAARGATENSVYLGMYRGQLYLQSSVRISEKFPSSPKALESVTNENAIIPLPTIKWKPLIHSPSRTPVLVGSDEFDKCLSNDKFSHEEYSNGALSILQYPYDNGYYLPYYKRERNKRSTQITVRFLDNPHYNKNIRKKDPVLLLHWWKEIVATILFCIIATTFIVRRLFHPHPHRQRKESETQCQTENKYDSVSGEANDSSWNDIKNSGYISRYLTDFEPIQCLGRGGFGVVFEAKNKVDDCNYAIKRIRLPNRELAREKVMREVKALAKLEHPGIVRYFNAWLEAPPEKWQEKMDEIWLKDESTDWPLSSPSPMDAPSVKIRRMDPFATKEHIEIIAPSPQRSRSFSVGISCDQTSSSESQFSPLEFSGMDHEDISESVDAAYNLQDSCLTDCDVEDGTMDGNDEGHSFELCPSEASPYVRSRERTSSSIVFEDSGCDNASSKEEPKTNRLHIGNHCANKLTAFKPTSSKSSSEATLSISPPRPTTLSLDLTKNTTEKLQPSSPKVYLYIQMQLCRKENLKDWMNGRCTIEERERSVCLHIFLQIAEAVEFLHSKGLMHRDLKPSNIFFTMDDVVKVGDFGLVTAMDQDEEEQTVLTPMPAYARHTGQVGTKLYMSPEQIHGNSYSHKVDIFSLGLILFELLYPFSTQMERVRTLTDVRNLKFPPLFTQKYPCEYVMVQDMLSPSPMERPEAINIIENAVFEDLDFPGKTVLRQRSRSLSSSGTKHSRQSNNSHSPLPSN
Yeast superoxide: yeast age-related superoxide inhibition as caloric restriction mimetic | S. cerevisiae aged cells, superoxide DHE fluorescence; hits give low values | superoxide response (% of plate mean), % at 10 µM | 330,000 tested, 0.18% active | AID 2690;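 active = superoxide response under a set limit, about three screen SD below normal, cut at about 65% in these data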;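 also: yeast aged for seven days with compound at 30 °C before DHE staining; 100% = average MFI of all compound-treated wells on the plate with controls excluded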
Rce1 inh: yeast Ras-converting enzyme inhibition | yeast membranes, quenched prenylated peptide cleavage fluorescence | 290,000 tested, 0.27% active | calls only | Q03530;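 active = fall in fluorescence gain of 50% or more versus controls, with final raw signal at or below 3038400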;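 also: plate controls were neutral control wells for no effect and wells lacking membranes for full effect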
V-ATPase pH: alters yeast V-ATPase proton transport | S. cerevisiae, pHLuorin cytosolic pH fluorescence | response, % at 10 µM | 350,000 tested, 0.37% active | AID 504577; in the data active = response mostly above about 7.3%, no sharp cut-off; inactive = mostly below about 5.4%; also: actives read high
NLRP3 yeast inh: blocks the NALP3 inflammasome reconstituted in yeast. 330,000 tested, 0.39% active. Yeast reconstituted NLRP3/ASC/caspase-1, beta-gal luminescence, 24 h. inhibition, % at 10 µM;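 active = inhibition of 50% or more; inactive = inhibition below 50%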;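 also: plate controls were induced DMSO wells for no effect and uninduced yeast grown without galactose for full effect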
NALP1 inh: NALP1 inhibition; AID 2071; 280,000 tested, 0.61% active; inhibition, % at 10 µM; S. cerevisiae NALP1/ASC/caspase-1 growth, X-gal OD620, 72 h; in the data active = inhibition mostly above about 24%, no sharp cut-off; inactive = mostly below about 32%
The depositor's hits bear a star.

Results for Cn1c(=O)c2cc(S(=O)(=O)NCCC(=O)NCCc3ccc(Cl)cc3)ccc2n(C)c1=O ?
PERK inh: -0.9; Yeast superoxide: 92.9; Rce1 inh: inactive; V-ATPase pH: 22.4*; NLRP3 yeast inh: -1.5; NALP1 inh: 3.6

Results for Cc1cc(C)c(C)c(S(=O)(=O)N2CCNC(=O)C2)c1C ?
V-ATPase pH: -2.1

Results for CC(=O)c1cccc(NC(=S)NC(=O)c2ccc(C)cc2Cl)c1 ?
PERK inh: 0.0; Yeast superoxide: 97.7; Rce1 inh: inactive; V-ATPase pH: 2.5; NLRP3 yeast inh: 8.7; NALP1 inh: 37.2*

What do the screens show for `Cc1ccc(-c2nnn(CC(=O)Nc3ccc4nn(-c5ccccc5)nc4c3)n2)o1`?
PERK inh: -0.2; Yeast superoxide: 108.6; Rce1 inh: inactive; V-ATPase pH: 16.2*; NLRP3 yeast inh: 0.5; NALP1 inh: 21.0

How did O=C1/C(=C/c2cccnc2)Oc2cc(OS(=O)(=O)c3ccc(Cl)cc3)ccc21 do in these assays?
PERK inh: 0.1; Yeast superoxide: 107.4; Rce1 inh: inactive; V-ATPase pH: -0.2; NLRP3 yeast inh: 15.0; NALP1 inh: 40.7*

Results for CCCCCCSc1cc(-c2nc3cc(C)ccn3c2NCCCC)ccc1OC ?
Yeast superoxide: 101.0; Rce1 inh: active; V-ATPase pH: -4.5; NLRP3 yeast inh: 22.6

How did O=c1[nH][nH]c(-c2ccccc2)c1C=Nc1ccc(Cl)cc1 do in these assays?
PERK inh: 1.3; Yeast superoxide: 102.1; Rce1 inh: inactive; V-ATPase pH: 0.7; NLRP3 yeast inh: 21.0; NALP1 inh: -4.6

How did O=C(Nc1nc2ccsc2c(=O)s1)C1CCC1 do in these assays?
PERK inh: 0.0; Yeast superoxide: 82.0; Rce1 inh: inactive; V-ATPase pH: -3.1; NLRP3 yeast inh: 34.4

How did CSCC(CO)NS(=O)(=O)c1ccc(C)cc1 (stereo unspecified) do in these assays?
PERK inh: 2.9*; Yeast superoxide: 108.2; Rce1 inh: inactive; V-ATPase pH: 1.8; NLRP3 yeast inh: -9.8; NALP1 inh: 1.0

How did CN1/C(=C/C=C/c2n(C)c3cc([N+](=O)[O-])c([N+](=O)[O-])cc3[n+]2C)C(C)(C)c2ccccc21 do in these assays?
V-ATPase pH: 1.4

Results for CCCCOc1ccc(C(=O)O)cc1 ?
PERK inh: 0.3; Yeast superoxide: 90.6; Rce1 inh: inactive; V-ATPase pH: 1.4; NLRP3 yeast inh: 45.2; NALP1 inh: 19.9*

What do the screens show for `O=C(CSc1ccccc1)Nc1cccnc1`?
PERK inh: 1.2; Yeast superoxide: 106.2; Rce1 inh: inactive; V-ATPase pH: 14.1*; NLRP3 yeast inh: 11.4; NALP1 inh: 8.3

What do the screens show for `Cc1cc(N2C(=O)C3C4C=CC(C4)C3C2=O)ccc1NC(=O)c1cccs1` (stereo unspecified)?
PERK inh: 1.1; Yeast superoxide: 94.1; Rce1 inh: active; V-ATPase pH: -1.5; NLRP3 yeast inh: -2.9; NALP1 inh: -5.6

Results for Cc1csc(NC(=O)C(CC(C)C)NS(=O)(=O)c2ccc3c(c2)oc(=O)n3C)n1 (stereo unspecified) ?
PERK inh: 1.1; Yeast superoxide: 115.2; Rce1 inh: inactive; V-ATPase pH: 0.6; NLRP3 yeast inh: 19.0; NALP1 inh: 45.9*

Results for Cc1cccc(CN2CCN(CCCc3ccccc3)CC2)c1 ?
PERK inh: -1.5; Yeast superoxide: 77.4; Rce1 inh: inactive; NLRP3 yeast inh: 18.9; NALP1 inh: 31.0*

Results for Cc1cn([C@H]2C[C@H](O)[C@@H](CNS(=O)(=O)N3CCCC3)O2)c(=O)[nH]c1=O ?
V-ATPase pH: 2.1

How did COc1ccc(-c2cc(C(=O)N3CCN(c4ccccc4)CC3)c3ccccc3n2)cc1 do in these assays?
PERK inh: 0.3; Yeast superoxide: 90.8; Rce1 inh: active; V-ATPase pH: -3.5; NLRP3 yeast inh: -10.9; NALP1 inh: -3.6

How did CC(C)(C)NC(=O)C(c1ccc(O)cc1)N(Cc1ccc2c(c1)OCO2)C(=O)CCl (stereo unspecified) do in these assays?
V-ATPase pH: -0.4

Results for O=C(CSc1nc2ccccc2s1)N1N=C(c2cccs2)CC1c1ccc(F)cc1 (stereo unspecified) ?
PERK inh: -0.3; Yeast superoxide: 109.7; Rce1 inh: active; V-ATPase pH: -3.4; NLRP3 yeast inh: -0.3; NALP1 inh: 11.9

What do the screens show for `COc1ccc(CSC(=S)NNc2ccccc2)cc1`?
V-ATPase pH: 0.4

Results for COc1cc(C)ccc1S(=O)(=O)N1CCCCCC1 ?
PERK inh: -0.4; Yeast superoxide: 100.4; V-ATPase pH: -0.5; NLRP3 yeast inh: 25.5; NALP1 inh: -14.1

How did Cc1cc(C(C)(C)C)ccc1OCCCCN1CCCC1 do in these assays?
PERK inh: 0.2; Yeast superoxide: 100.4; Rce1 inh: inactive; V-ATPase pH: -2.9; NLRP3 yeast inh: 24.1; NALP1 inh: 43.9

Results for Cc1ccc(NC(=S)N(CCN(C)C)Cc2cc3cc(C)ccc3[nH]c2=O)cc1 ?
PERK inh: -0.3; Yeast superoxide: 107.4; Rce1 inh: inactive; V-ATPase pH: -2.1; NLRP3 yeast inh: 7.7; NALP1 inh: 17.9*

What do the screens show for `COC(=O)N=Nc1c(O)n(Cc2ccccc2)c2ccccc12`?
PERK inh: -0.5; Yeast superoxide: 96.9; Rce1 inh: inactive; V-ATPase pH: -2.2; NLRP3 yeast inh: 8.9; NALP1 inh: 15.2

How did O=C1NCC(COc2cccc3ccccc23)O1 (stereo unspecified) do in these assays?
PERK inh: 3.1*; Yeast superoxide: 104.0; Rce1 inh: inactive; V-ATPase pH: 3.7; NLRP3 yeast inh: 4.6; NALP1 inh: -2.7

How did Cc1cccc(/N=C/c2c(O)c3ccccc3oc2=O)n1 do in these assays?
PERK inh: 0.1; Yeast superoxide: 119.5; Rce1 inh: inactive; V-ATPase pH: 1.5; NLRP3 yeast inh: 7.1; NALP1 inh: 27.1*

What do the screens show for `CCc1c(C)nc2ncnn2c1NC1CCCc2ccccc21` (stereo unspecified)?
PERK inh: -0.8; Yeast superoxide: 111.5; Rce1 inh: inactive; V-ATPase pH: 13.3*; NLRP3 yeast inh: 1.0; NALP1 inh: 12.7

Results for CC(C)c1ccc(/C=C2\CC/C(=C\C=N\N(C)C)C2=O)cc1 ?
PERK inh: 0.5; Yeast superoxide: 95.1; Rce1 inh: inactive; V-ATPase pH: 2.7; NLRP3 yeast inh: 7.1; NALP1 inh: 43.7*

What do the screens show for `O=C1NC(=S)S/C1=C\c1cccc([N+](=O)[O-])c1`?
V-ATPase pH: 2.6

Results for O=S(=O)(c1ccc(-c2csc(Nc3ccc(F)cc3)n2)cc1)N1CCCC1 ?
PERK inh: 0.1; Yeast superoxide: 99.7; Rce1 inh: active; V-ATPase pH: -0.1; NLRP3 yeast inh: 1.4; NALP1 inh: 13.4
